The list is not random: actives were taken first. Their share in the collection is about 6.1%.
D3 antag – blocks the human D3 dopamine receptor; P35462; 2.5% of 360,000 active; AID 652054; D3R cells, DiscoveRx beta-arrestin luminescence, antagonist mode; active compounds read low; max response, negative = inhibition, %; in the data active = max response below about -50%; inconclusive = no clear call, values can overlap the other calls
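Cells expressing the human receptor were seeded at 1500 cells/well, incubated overnight at 37 degrees C in 5% CO2, then exposed to library compounds with dopamine controls for 90 minutes at 37 degrees C before luminescent detection.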
D1 PAM – human D1 dopamine receptor positive modulation. potentiation, % at 10 µM. HEK293 TREx D1 cells, calcium flux, dopamine EC20 potentiation. 0.036% of 360,000 active; in the data active = potentiation above about 30%
Target sequence (P21728 whole entry, looked up): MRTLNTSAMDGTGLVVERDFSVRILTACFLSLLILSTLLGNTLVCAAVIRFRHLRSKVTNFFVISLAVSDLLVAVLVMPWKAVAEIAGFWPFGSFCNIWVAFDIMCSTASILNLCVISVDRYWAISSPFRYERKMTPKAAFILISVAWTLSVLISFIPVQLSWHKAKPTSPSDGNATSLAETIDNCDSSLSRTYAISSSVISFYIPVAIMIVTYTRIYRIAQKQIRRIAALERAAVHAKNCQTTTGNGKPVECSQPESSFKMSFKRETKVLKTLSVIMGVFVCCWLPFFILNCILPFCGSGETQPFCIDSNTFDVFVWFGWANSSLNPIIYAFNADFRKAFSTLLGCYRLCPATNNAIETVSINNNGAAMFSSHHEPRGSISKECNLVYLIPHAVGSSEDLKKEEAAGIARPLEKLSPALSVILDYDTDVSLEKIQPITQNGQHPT
D1 antag – antagonists of human D1 dopamine receptor | HEK293 TREx D1 cells, calcium flux, dopamine EC80; active compounds read low | activity change, negative = inhibition, % at 10 µM | 3.2% of 360,000 active; in the data active = activity change below about -30%
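HEK293 T-REx cells expressing inducible, force-coupled D1 receptor; no-wash Ca dye, 30–90 min RT. Cmpd → 180 s read at 1 Hz → EC80 DA → 180 s read.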
D3 ag – D3 dopamine receptor (human) agonism. AID 652048. max activation, %. 0.58% of 410,000 active. D3R DiscoveRx beta-arrestin cells, luminescence, 90 min. P35462; in the data active = max activation above about 30%
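Agonist-mode cell screen: cells plated at 1500/well and incubated overnight at 37 °C, then exposed to library compounds for 90 min at 37 °C. Detection reagent was added for 30–60 min at room temperature, and luminescence was read.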
D1 ag – agonists of human D1 dopamine receptor; P21728; HEK293 T-REx D1 cells, calcium flux, agonist mode; activation, % at 2 µM; 1% of 360,000 active; in the data active = activation above about 30%
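Inducible HEK293 T-REx D1 cells, force-coupled to calcium signalling, were plated at 4000 cells/well with tetracycline and held overnight at 30 C. After no-wash calcium dye loading, compound-evoked calcium rise over 180 s flagged agonists.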
Numbers stand for hits; 0 = inactive; ? = inconclusive; - = no result shown.

SMILES | D3 antag | D1 PAM | D1 antag | D3 ag | D1 ag
NC(=O)c1ccc(SCC(=O)NC2CCCCC2)c([N+](=O)[O-])c1 | -52.3 | 0 | 0 | 0 | 0
Cc1cccc(C(=O)Nc2nnc(S(=O)(=O)N(C)c3ccccc3C)s2)c1 | - | 0 | 0 | 0 | 0
Cc1ccc2nc(/C(C#N)=C\c3ccc(N4CCCCC4)c([N+](=O)[O-])c3)[nH]c2c1 | -70.2 | 0 | 0 | 0 | 0
CC(Sc1ncnc2ccccc12)C(=O)Nc1ccc2c(c1)OCO2 (stereo unspecified) | 0 | 0 | -33 | 0 | 0
O=[N+]([O-])c1ccc(OCCCCN2CCc3ccccc3C2)cc1 | -102 | 0 | -63 | 0 | 0
Cc1ccc(-c2csc(-c3c(N)c(C(=O)c4ccc5c(c4)OCO5)n4ccccc34)n2)cc1 | - | 0 | 0 | 0 | 0
CCn1c(SCC(=O)N(C)c2ccccc2)nc2c([nH]c3ccccc32)c1=O | 0 | 0 | -37 | 0 | 0
COc1ccc(Nc2c3c(nc4ccccc24)CCC3)c(OC)c1 | 0 | 0 | 0 | 0 | 0
Cc1ccc(Cl)cc1N1CCN(C(=O)c2cc3c(=O)[nH]c4ccccc4c3n2C)CC1 | 0 | 0 | 0 | 71 | 0
CC(=O)N1c2ccccc2C(=O)C1N1CCN(c2ccccc2)CC1 (stereo unspecified) | - | 0 | 0 | 0 | 0
O=C(c1cnc(N2CCCCC2)c2ccccc12)N1CCN(c2cccc(Cl)c2)CC1 | - | 0 | 0 | 0 | 0
COc1cccc(NS(=O)(=O)c2ccc(S(=O)(=O)N3CCOCC3)cc2)c1 | 0 | 0 | 0 | 40 | 0
Cc1ccccc1CNCc1c(C(=O)O)c(C)n(Cc2ccc(F)cc2Cl)c1C | - | 0 | 0 | 0 | 0
Cc1ccc2nc(-c3sc4nc(C)ccc4c3N)[nH]c2c1 | 0 | 0 | -38.2 | 0 | 0
C[C@@H]1CC(=O)NN=C1c1ccc(NN=C(C#N)C#N)cc1 | - | - | - | 0 | -
Cc1ccc(C2/C(=C(\O)c3c(C)nc4c(C)cccn34)C(=O)C(=O)N2CCN(C)C)o1 (stereo unspecified) | 0 | - | - | 0 | -
COc1cccc(-c2cccc(NC(=O)C3CCN(Cc4nccs4)CC3)c2)c1 | 0 | 0 | 0 | 0 | 0
Cn1c(NC(=O)c2ccccc2Br)cc(=O)n(C)c1=O | 0 | 0 | 0 | 0 | 0
CNCc1cc(Br)c(OCC(=O)Nc2ccccc2OC)c(OC)c1 | 0 | 0 | 0 | 0 | 0
CCN1C(=O)/C(=C2\C=Cc3ccccc3N2CC)SC1=S | -91.0 | 0 | -32.8 | 0 | 0
COc1cccc(C(C(=O)NCc2ccco2)N(Cc2ccco2)C(=O)Cn2nnc3ccccc32)c1 (stereo unspecified) | 0 | 0 | -33.4 | 0 | 0
CC1=C(C(=O)OC2CCCC2)C(c2ccccc2C(F)(F)F)CC(=O)N1 (stereo unspecified) | - | 0 | 0 | 0 | 0
Cc1ccc(NC(=O)C(=O)NCC(c2cccnc2)N2CCN(C)CC2)cc1C (stereo unspecified) | - | 0 | 0 | 0 | 0
Cc1ccc(C)c(N2CCN(C(=O)c3ccc4[nH]c(C)c(C)c4c3)CC2)c1 | - | 0 | -33 | 0 | 0
CC(C)(C)c1nc(S(=O)(=O)c2ccc(Cl)cc2)c(N2CCOCC2)o1 | 0 | 0 | 0 | 0 | 0
SMILES | D3 antag | D1 PAM | D1 antag | D3 ag | D1 ag
Cc1ccc(C)c(CN2C(=O)C(=O)c3ccccc32)c1 | - | 0 | -31 | 0 | 0
CCN(CC1COc2ccccc2O1)C(=O)CN1C(=O)NC(C)(c2ccccc2)C1=O (stereo unspecified) | 0 | 0 | 0 | 55 | 0
CC(=O)Oc1c(C)cc(Cl)cc1C(=O)Nc1ccc([N+](=O)[O-])cc1Cl | 0 | 0 | 0 | 0 | 34
CC(C)c1ccc(NC(=O)C2CCN(S(=O)(=O)c3cccc4nsnc34)CC2)cc1 | - | 0 | 0 | 0 | 0
CC1CCN(C(=S)Nc2ccc(SC(F)F)cc2)CC1 | 0 | 0 | -41.2 | 0 | 0
N/C(=N\OC(=O)c1cccc(Cl)c1)c1ccccn1 | 0 | 0 | -38.5 | 0 | 0

Screening data from PubChem.
